Most compounds without a hit are left out; they make up all but 7.8% or so of the library.
LASV entry inh: inhibitors of Lassa virus binding or cell entry. Lassa virus pseudotype entry inhibition, cell reporter. Potency, µM (top dose mostly 37.9 µM), for the others: at the top dose activity change, negative = inhibition, usual class: inhibitors. 300,000 tested, 1.2% active; calls by dose curve; tested in HEK293 cells; note: potency is the fitted concentration of half-maximal effect; % is set by controls: 0 for no effect and ±100 for the full control effect; nearly all actives have a fitted effect of over 50% in size
VACV Venus inh: vaccinia inhibition (Venus reporter); Vaccinia virus Venus reporter expression, fluorescence; Potency, µM (highest dose often 36.5 µM), for inactives: top-dose activity change, negative = inhibition, hits mostly inhibitors; 330,000 tested, 0.46% active; AID 720580; calls by dose curve; tested in A549 cells; note: potency is the fitted concentration of half-maximal effect; % is set by controls: 0 for no effect and ±100 for the full control effect; nearly all actives have a fitted effect of over 30% in size
HCV inhibitor: HCV inhibition. Huh7.5.1 HCVcc-Cre infection, luciferase reporter, 44 h. Potency, µM (top dose mostly 41.8 µM), without a hit: top-dose activity change, negative = inhibition, most hits filed as inhibitors. 340,000 tested, 3.4% active. AID 651820; note: potency is the fitted concentration of half-maximal effect; % is set by controls: 0 for no effect and ±100 for the full control effect
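Antiviral activity was scored by luciferase reporter output from cells infected with HCVcc-Cre (~0.5 moi) in presence of compound, 44 h infection period, cells seeded 1,000/well 4 h prior.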
HCMV inh: human cytomegalovirus inhibition; HFF cells, HCMV-luciferase reporter, 72 h; stronger effect = lower value; 410,000 tested, 4.5% active; AID 1259415; activity change, negative = inhibition, % at 57.5 µM; in the data active = activity change below about -60%; inconclusive = no clear call, values can overlap the other calls; inactive = above about -39%; note: % is set by controls: 0 for no effect and ±100 for the full control effect
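HFF cells seeded 16 h at 37C, treated with compounds, infected with luciferase-reporter HCMV at MOI 1 PFU/cell; luciferase read at 72 h post infection, normalized to buffer-only and Salinomycin controls.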
MARV entry inh: Marburg virus entry inhibition | Marburg virus pseudotyped entry inhibition, cell reporter | Potency, µM (highest dose often 37.8 µM), for the others: at the top dose activity change, negative = inhibition, most hits filed as inhibitors | 300,000 tested, 1.8% active; calls by dose curve; tested in HEK293 cells; note: potency is the fitted concentration of half-maximal effect; % is set by controls: 0 for no effect and ±100 for the full control effect
Vaccinia mCherry: inhibitors of vaccinia virus infection (mCherry reporter signal) | 310,000 tested, 0.63% active | Potency, µM (titrated, usually from 36.5 µM), without a hit: at the top dose activity change, negative = inhibition, most hits filed as inhibitors | Vaccinia virus mCherry reporter infection, fluorescence; calls by dose curve; tested in A549 cells; note: potency is the fitted concentration of half-maximal effect; % is set by controls: 0 for no effect and ±100 for the full control effect; nearly all actives have a fitted effect of over 35% in size
HCV confirm: confirmation of hepatitis C virus inhibitors; shares compounds with HCV inhibitor; HCVcc-Cre infectious virus cell assay, luciferase, inhibition; Potency, µM (doses to about 41.8 µM), for inactives: at the highest dose activity, negative = inhibition, actives largely listed as inhibitors; 640 tested, 78% active; note: potency is the fitted concentration of half-maximal effect; nearly all actives have a fitted effect of over 80% in size
HCV host tox: host cell cytotoxicity counter-screen for HCV inhibitors; Potency, µM (doses to about 41.8 µM), inactives show top-dose activity change, negative = cytotoxicity, actives largely listed as inhibitors; HCV host cell line cytotoxicity counterscreen; 640 tested, 22% active; shares compounds with HCV inhibitor;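 note: potency is the fitted concentration of half-maximal effect; 44 h compound exposure; % is set by controls: 0 for no effect and ±100 for the full control effect; nearly all actives have a fitted effect of over 55% in size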
* = called active by the depositor; [ ] = remark or other dose. Unless noted, calls come from the whole dose curve; as a rule, active = well fitted curve in the direction sought with a large enough effect; inconclusive = small, poorly fitted or top-dose-only effect, or another doubt; inactive = no such curve, though single readings can be large; an effect the other way counts as inactive or inconclusive.

What do the screens show for `O=S(=O)(c1ccc(C(F)(F)F)cc1)N1CCN(c2nc(-c3cccs3)nc3ccccc23)CC1`?
VACV Venus inh: -10.7%; Vaccinia mCherry: inactive

How did COc1cccc(S(=O)(=O)NCc2ccc(C(=O)N3CCN(c4ccccc4)CC3)cc2)c1 do in these assays?
HCV inhibitor: inconclusive; HCMV inh: -32.0

How did O=C1/C(=C/c2cccnc2)Oc2cc(OS(=O)(=O)c3ccc(F)cc3)ccc21 do in these assays?
LASV entry inh: -22.4%; HCV inhibitor: 4.47µM*; HCMV inh: 6.2; MARV entry inh: inconclusive; HCV confirm: 25µM*; HCV host tox: -28.7%

Results for CC(C)Oc1ccccc1/C=N/NC(=O)c1ccc(F)cc1 ?
LASV entry inh: inconclusive; VACV Venus inh: -8.6%; HCV inhibitor: 7.94µM*; HCMV inh: 13.6; MARV entry inh: inconclusive; Vaccinia mCherry: -13.3%; HCV confirm: inconclusive; HCV host tox: -9.9%

How did COCCCNC(=O)c1c(NC(=O)c2nc(S(C)(=O)=O)ncc2Cl)sc2c1CCCC2 do in these assays?
LASV entry inh: 20.2%[46.1 µM]; VACV Venus inh: inconclusive; HCMV inh: 10.2; MARV entry inh: 13.7%[46.1 µM]; Vaccinia mCherry: inconclusive

Results for Cc1cc2nc(-c3ccc(OCc4ccccc4C)cc3)cc(C(F)(F)F)n2n1 ?
LASV entry inh: -7.2%[46.1 µM]; VACV Venus inh: 7.6%; HCMV inh: 4.1; MARV entry inh: 2.6%[46.1 µM]; Vaccinia mCherry: 8.7%

How did CN(C)S(=O)(=O)c1ccc2c(c1)N(CC(=O)NCc1ccc(F)cc1)C(=O)CS2 do in these assays?
LASV entry inh: 20.3%[46.1 µM]; VACV Venus inh: -9.2%; HCMV inh: 0.4; Vaccinia mCherry: -5.8%

What do the screens show for `Cc1cnc(NC(=O)CCCc2nc3ccccc3s2)s1`?
LASV entry inh: inconclusive; VACV Venus inh: 5.62µM*; HCV inhibitor: 2.82µM*; HCMV inh: -101.1*; MARV entry inh: inconclusive; HCV confirm: 15.8µM*; HCV host tox: -34.7%

How did CSc1nc2cc(Oc3cccc(Cl)c3Cl)c(Cl)cc2[nH]1 do in these assays?
VACV Venus inh: -20.8%; HCV inhibitor: 7.94µM*; HCMV inh: -26.9; Vaccinia mCherry: -11.5%; HCV confirm: inconclusive; HCV host tox: 25.6%

Results for c1cnc2c(c1)ccc1cccnc12 ?
LASV entry inh: 3.66µM*; VACV Venus inh: inconclusive; HCV inhibitor: 8.91µM*; HCMV inh: -98.9*; MARV entry inh: 5.8µM*; Vaccinia mCherry: 3.55µM*; HCV confirm: 7.05µM*; HCV host tox: -64.7%

What do the screens show for `CC(C)CN(c1ccccc1)S(=O)(=O)c1nnc(NC(=O)C2CCCCC2)s1`?
LASV entry inh: 13.5%[46.1 µM]; VACV Venus inh: -6.1%; HCMV inh: 5.4; Vaccinia mCherry: -6.2%

What do the screens show for `COc1ccc(CNC(=O)c2cc3ccccn3n2)cc1OC`?
LASV entry inh: -7.0%[46.1 µM]; VACV Venus inh: -1.4%; HCMV inh: 12.6; Vaccinia mCherry: -7.5%

Results for CC(=O)NNC(=O)CN1C(=O)/C(=C/c2ccccc2)SC1=S ?
HCV inhibitor: 7.7%; HCMV inh: inconclusive

What do the screens show for `Cc1cc(-c2ccc(S(=O)(=O)Nc3ccccc3C)cc2)on1`?
LASV entry inh: -11.8%[46.1 µM]; VACV Venus inh: inconclusive; HCMV inh: 5.4; Vaccinia mCherry: inconclusive

How did C=C(c1ccccc1Cl)[n+]1ccccc1 do in these assays?
LASV entry inh: -11.8%; VACV Venus inh: inconclusive; HCV inhibitor: 4.47µM*; HCMV inh: -60.2*; MARV entry inh: inconclusive; Vaccinia mCherry: -26.1%; HCV confirm: 7.05µM*; HCV host tox: 25µM*

What do the screens show for `O=C(NCC1CCCO1)c1cc2c([nH]c3ccccc32)c(-c2cccc(Br)c2)n1` (stereo not drawn)?
VACV Venus inh: inconclusive; HCV inhibitor: 2µM*; HCMV inh: -72.3*; Vaccinia mCherry: inconclusive; HCV confirm: 14.1µM*; HCV host tox: 37.2%
